According to article PMC12670160, “A drug-repurposing screen of FDA- and EMA-approved drugs identifies two NF-κB inhibitors active against eumycetoma” (Journal of Antimicrobial Chemotherapy, 2025):
Structures can show the parent of a compound that is named as a salt. Where two headings read alike, the source gives them in different places. About 130 (2.5%) of roughly 5,300 compounds showed an effect of 50% or more. The full list was thinned out, with strong results kept by preference.

Tested on: M. mycetomatis strain mm55
Conditions: primary screen, metabolic activity vs growth control, 96 h, 2 µM, inhibitor

Row | Compound | % viability [%] | % viability (Madurella mycetomatis metabolic activity at 2µM (%)) [%]
1 | C[C@@H](O[C@H]1OCCN(Cc2nc(O)n(P(=O)(O)O)n2)[C@H]1c1ccc(F)cc1)c1cc(C(F)(F)F)cc(C(F)(F)F)c1 [ONC0004322, fosaprepitant dimeglumine salt] | 108.4 | 
2 | Cc1ccc(OC[C@@H](O)[C@H](C)NC(C)C)c2c1CCC2 [ONC0001929, ici118551] | 52.35 | 
3 | O=c1[nH]c2ccccc2n1C1CCN(CCCC(c2ccc(F)cc2)c2ccc(F)cc2)CC1 [ONC0000675, pimozide] | 106.9 | 
4 | CCOC(=O)c1c2c3c(cccc3[nH]c1=O)C(=O)c1ccccc1-2 [ONC0001061, nqdi1] | 43.7 | 
5 | CC(C)n1c(/C=C/[C@@H](O)C[C@@H](O)CC(=O)O)c(-c2ccc(F)cc2)c2ccccc21 (racemic) [ONC0004817, fluvastatin sodium lescol] | 110.8 | 
6 | CCCCCCCCCCCCCCCC(=O)OC[C@H](O)[C@H]1OC(=O)C(=O)C1O (stereo partly drawn) [ONC0004072, ascorbyl palmitate] | 135.5 | 
7 | Clc1ccc(CCC(Cn2ccnc2)Sc2c(Cl)cccc2Cl)cc1 (stereo not drawn) [ONC0005620, butoconazole] | 76.6 | 
8 | CCn1cc(-c2cccc(C(F)(F)F)c2)c2sc(C(=N)NC3CCS(=O)(=O)CC3)cc2c1=O [ONC0001085, ibrd9] | 45.4 | 
9 | CS(=O)(=O)c1ccc(-c2cnc(N)c(C(=O)Nc3ccccc3)n2)cc1 [ONC0004547, ve821] | 76.73 | 
10 | O=C1c2cccnc2OC[C@@H]2CCCN12 [ONC0001148, org26576] | 83.51 | 
11 | Nc1c[n+](N2CCOCC2)no1 [ONC0003799, linsidomine] | 49.48 | 
12 | CC[C@H](C)[C@@H]([C@@H](CC(=O)N1CCC[C@H]1[C@H](OC)[C@@H](C)C(=O)N[C@@H](Cc1ccccc1)c1nccs1)OC)N(C)C(=O)[C@@H](NC(=O)[C@H](C(C)C)N(C)C)C(C)C [ONC0003667, dolastin10] | 74.88 | 
13 | Nc1ccc(C(=O)Oc2ccccc2)c(O)c1 [ONC0003304, phenyl aminosalicylate] | 56.4 | 
14 | Nc1nc2c(ncn2[C@@H]2O[C@H](CO)[C@@H](O)[C@H]2O)c(=S)[nH]1 [ONC0004689, thioguanosine] | 121.6 | 
15 | Cc1cc(C(=CNc2ccc(Cl)cc2)C(=O)Nc2ccc(Cl)cc2)on1 [ONC0000028, ccmi] | 80.11 | 
16 | O=C1C2CC=CCC2C(=O)N1SC(Cl)(Cl)Cl (stereo not drawn) [ONC0003351, captan] | 76.61 | 
17 | CCCCCCCCCCCCCC[C@@H](O)[C@@H](O)[C@@H](N)CO [ONC0003465, phytosphingosine] | 45.49 | 
18 | CO[C@H]1CC[C@H](N2C(=O)CNc3ncc(-c4ccc(C(C)(C)O)nc4)nc32)CC1 [ONC0001106, cc223] | 54.41 | 
19 | Oc1cccc(Nc2ccc(Nc3cccc(O)c3)nn2)c1 [ONC0002962, 363hydroxyphenylaminopyridazin3ylaminophenol] | 67.52 | 

Row | Compound | % viability [%] | % viability (Madurella mycetomatis metabolic activity at 2µM (%)) [%]
20 | C=C1C(=O)O[C@@H]2[C@H]3O[C@]3(C)CC/C=C(\C)CC[C@@H]12 [ONC0002950, parthenolidealternatestereo] | 150.2 | 
21 | Cc1oc2nc3c(c(NC(=O)CN4CCCC4=O)c2c1C)CCCC3 [ONC0001218, coluracetam] | 81.81 | 
22 | O=C(O)Cc1ccc(OCc2ccccc2)c(Cl)c1 [ONC0002166, benzofenac] | 78.33 | 
23 | O=C(CCCS)NC1CCN(C(=O)COc2ccc(Cl)cc2Cl)CC1 [ONC0005166, krasg12c inhibitor 6] | 98.75 | 
24 | [H]/N=C(/N)c1ccc(NCc2nc3cc(C(=O)N(CCC(=O)O)c4ccccn4)ccc3n2C)cc1 [ONC0004940, bibr 953 dabigatran etexilate pradaxa] | 81.22 | 
25 | Clc1ccc(COC(Cn2ccnc2)c2ccc(Cl)cc2Cl)c(Cl)c1 (stereo not drawn) [Miconazole nitrate] | 2.05 | 
26 | Cc1cc(O)c2c(c1)C(=O)c1cccc(O)c1C2=O [ONC0005265, chrysophanic acid chrysophanol] | 118.5 | 
27 | COc1cc2c(c(OC)c1OC)-c1c(cc3c(c1OC)OCO3)C[C@H](C)[C@@H](C)C2 [ONC0005204, schisandrin b] | 87.3 | 
28 | CN1C(=O)N[C@H](Cc2c[nH]c3c(Cl)cccc23)C1=O [ONC0000938, necrostatin 2] | 58.02 | 
29 | N=C(N)/N=C(\N)N1CCOCC1 [ONC0005372, moroxydine hydrochloride] | 114.7 | 
30 | OC[C@H]1OC(O)C[C@@H](O)[C@@H]1O (mixture of isomers) [ONC0003476, 2deoxyglucose] | 78.39 | 
31 | CC(C)NC(=O)COc1cccc(-c2nc(Nc3ccc4[nH]ncc4c3)c3ccccc3n2)c1 [ONC0001882, slx2119] | 46.69 | 
32 | CN(C)c1ccc(-c2nc3c(N4CCN(CC(=O)Nc5nccs5)CC4)c(Cl)cnc3[nH]2)cc1 [ONC0004963, cct129202] | 95.03 | 
33 | CCN(CC)C(=O)N[C@H]1CC2c3cccc4[nH]cc(c34)CC2N(C)C1 (stereo partly drawn) [ONC0002019, terguride] | 81.88 | 
34 | COC(=O)N[C@H](C(=O)N1CC2(CC2)C[C@H]1c1ncc(-c2ccc3c(c2)C(F)(F)c2cc(-c4ccc5nc([C@@H]6[C@H]7CC[C@H](C7)N6C(=O)[C@@H](NC(=O)OC)C(C)C)[nH]c5c4)ccc2-3)[nH]1)C(C)C [ONC0001967, ledipasvir] | 73.81 | 
35 | CCCCOc1ccc(C(=O)Nc2ccc(F)cc2F)cc1 [ONC0005047, vu 0357121 vu 0357121 vu 0357121] | 78.07 | 
36 | CC(=O)N[C@@H](CSSC[C@H](NC(C)=O)C(=O)O)C(=O)O [ONC0002807, nnü¾Œ“ ¼ü¾˜³ ¼diacetyllcystine] | 85.92 | 
37 | CNC(=O)c1ccc2c(c1)S(=O)(=O)c1ccccc1C2=O [ONC0002375, bw616u] | 76.21 | 
38 | CN1C/C=C/CCOc2cccc(c2)-c2ccnc(n2)Nc2cccc(c2)C1 [ONC0001026, sb1317] | 86.64 | 

Row | Compound | % viability [%] | % viability (Madurella mycetomatis metabolic activity at 2µM (%)) [%]
39 | CCNCC(O)c1cccc(O)c1 (stereo not drawn) [ONC0003685] | 42.26 | 
40 | Oc1ccc([C@H]2COc3cc(O)ccc3C2)cc1 [ONC0004406, equol] | 119.9 | 
41 | OC(Cn1cncn1)(Cn1cncn1)c1ccc(F)cc1F [ONC0005572, fluconazole] | 73.77 | 
42 | COC(=O)C1=C(C)NC(C)=C(C(=O)O[C@@H]2CCCN(Cc3ccccc3)C2)[C@@H]1c1cccc([N+](=O)[O-])c1 (racemic) [ONC0004618, benidipine hydrochloride] | 66.69 | 
43 | CN(C)C/C=C/C(=O)Nc1cccc(C(=O)Nc2cccc(Nc3ncc(Cl)c(-c4c[nH]c5ccccc45)n3)c2)c1 [ONC0002061, thz2] | 66.57 | 
44 | O=C(O)[C@@H](c1ccc(OCc2ccc3ccccc3n2)cc1)C1CCCC1 [ONC0005557, veliflapon] | 76.74 | 
45 | Clc1ccc(COC(Cn2ccnc2)c2ccc(Cl)cc2Cl)cc1 (stereo not drawn) [ONC0000666, econazole nitrate] | 102.4 | 
46 | CN(C)C/C=C/C(=O)Nc1ccc(C(=O)Nc2cccc(Nc3ncc(Cl)c(-c4c[nH]c5ccccc45)n3)c2)cc1 [ONC0002074, thz1] | 55.81 | 
47 | Nc1ccc(C(=O)O)c(O)c1 [ONC0003334, aminosalicylate sodium] | 35.29 | 
48 | Cc1cccn2c(=O)c(/C=C(\C#N)c3nc4ccccc4s3)c(Oc3ccc(F)cc3)nc12 [ONC0003502, ccg63808] | 42.44 | 
49 | CN(C)[C@@H]1C(=O)C(C(N)=O)C(=O)[C@@]2(O)C(=O)C3C(=O)c4c(O)cccc4[C@@](C)(O)[C@H]3C[C@@H]12 (stereo partly drawn) [ONC0000563, tetracycline hydrochloride] | 113.1 | 
50 | C[N+]1(C)C2CCC1CC(OC(=O)C(CO)c1ccccc1)C2 (stereo not drawn) [ONC0003986, methylatropine nitrate] | 73.02 | 
51 | O=C(NCc1cccc(O)c1)Nc1nc(-c2ccncc2)cs1 [ONC0002554, srpin340] |  | 81.94
52 | CC(C)Oc1cccc(CC(=O)N2CCC[C@](CC[N+]34CCC(c5ccccc5)(CC3)CC4)(c3ccc(Cl)c(Cl)c3)C2)c1 [ONC0001589, sr140333] | 65.88 | 
53 | c1cc(Nc2cc(C3CC3)[nH]n2)nc(Nc2ccc3[nH]cnc3c2)n1 [ONC0003009, apy29] | 67.52 | 
54 | CN1C2C[C@H](OC(=O)[C@H](CO)c3ccccc3)C[C@@H]1[C@@H](O)C2 [ONC0003283, anisodamine hydrobromide] | 41.57 | 
55 | O=C(O)c1ccccc1 [ONC0003100, benzoic acid] | 90.48 | 
56 | C/C=C1\NC(=O)[C@H]2CSSCC/C=C/[C@H](CC(=O)N[C@H](C(C)C)C(=O)N2)OC(=O)[C@H](C(C)C)NC1=O [ONC0000722, romidepsin] | 49.6 | 
57 | NC(=O)C[C@H](N)C(=O)O [ONC0002130, lasparagine] | 76.47 | 
